Results from PubChem BioAssay.
Activity calls are given as the source filed them.

Assays:
[1] = system: Plasmodium falciparum Sir2 (PF13_0152, Sir2A); experiment: pfSir2 binders on small-molecule microarrays, primary screen, biochemical, small-molecule microarray, 635 nm fluorescence (AID 1098); settings: small-molecule microarray binding, fluorescence 635 nm; higher = more signal;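 note: score merges spot fluorescence intensity with its signal-to-noise ratio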
[2] = small-molecule microarray binders of probe aDKK1, primary screen, biochemical, biotinylated probe, 635/667 nm fluorescence (AID 1099); settings: higher = more signal;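 note: score merges 667nm spot fluorescence with signal to noise across triplicate slides; reference of the scale not given here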
[3] = small-molecule microarray binders of probe aCHRDL2, primary screen, biochemical, biotinylated probe, 635/667 nm fluorescence (AID 1100); settings: higher = more signal
[4] = splicing luciferase reporter signal modulators, primary screen, spliceosome inhibition project, cell-based, HEK293, splice +/- reporter (AID 1101); settings: luminescence, 24 h, higher = more signal, called active from +8 up or from −8 down;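 note: HEK293 cells carrying a splicing-competent luciferase reporter gene; test concentration not given here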
[5] = biological target: Fibroblast growth factor 10 (Homo sapiens) (UniProt O15520); experiment: FGF10 binders on small-molecule microarrays, primary screen, biochemical, small-molecule microarray, 635 nm fluorescence (AID 1102); settings: FGF10 binding, fluorescence 635 nm, higher = more signal
Chain of Fibroblast growth factor 10 (Homo sapiens) (O15520 whole entry, looked up): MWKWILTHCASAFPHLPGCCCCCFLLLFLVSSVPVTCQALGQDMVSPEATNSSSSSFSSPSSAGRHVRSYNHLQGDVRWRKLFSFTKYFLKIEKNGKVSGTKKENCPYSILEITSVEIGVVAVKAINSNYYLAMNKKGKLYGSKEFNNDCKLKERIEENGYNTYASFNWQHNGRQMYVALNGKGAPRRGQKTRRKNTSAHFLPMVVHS

[6] = system: glycogen synthase kinase-3 (GSK3A per assay name; protocol says GSK3B); experiment: GSK3 binders on small-molecule microarrays, primary screen, biochemical, small-molecule microarray, 635 nm fluorescence, GSK3A (AID 1103); settings: small-molecule microarray binding, fluorescence 635 nm; higher = more signal; note: the record names both GSK3A and GSK3B
[7] = biological target: Epidermal growth factor receptor (Homo sapiens) (UniProt P00533); experiment: EGFR binders on small-molecule microarrays, primary screen, biochemical, small-molecule microarray, 635 nm fluorescence (AID 1104); settings: EGFR binding, higher = more signal;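 note: score merges 667 nm emission intensity with spot signal to noise over triplicate slides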
Chain of Epidermal growth factor receptor (Homo sapiens) (P00533 whole entry, looked up): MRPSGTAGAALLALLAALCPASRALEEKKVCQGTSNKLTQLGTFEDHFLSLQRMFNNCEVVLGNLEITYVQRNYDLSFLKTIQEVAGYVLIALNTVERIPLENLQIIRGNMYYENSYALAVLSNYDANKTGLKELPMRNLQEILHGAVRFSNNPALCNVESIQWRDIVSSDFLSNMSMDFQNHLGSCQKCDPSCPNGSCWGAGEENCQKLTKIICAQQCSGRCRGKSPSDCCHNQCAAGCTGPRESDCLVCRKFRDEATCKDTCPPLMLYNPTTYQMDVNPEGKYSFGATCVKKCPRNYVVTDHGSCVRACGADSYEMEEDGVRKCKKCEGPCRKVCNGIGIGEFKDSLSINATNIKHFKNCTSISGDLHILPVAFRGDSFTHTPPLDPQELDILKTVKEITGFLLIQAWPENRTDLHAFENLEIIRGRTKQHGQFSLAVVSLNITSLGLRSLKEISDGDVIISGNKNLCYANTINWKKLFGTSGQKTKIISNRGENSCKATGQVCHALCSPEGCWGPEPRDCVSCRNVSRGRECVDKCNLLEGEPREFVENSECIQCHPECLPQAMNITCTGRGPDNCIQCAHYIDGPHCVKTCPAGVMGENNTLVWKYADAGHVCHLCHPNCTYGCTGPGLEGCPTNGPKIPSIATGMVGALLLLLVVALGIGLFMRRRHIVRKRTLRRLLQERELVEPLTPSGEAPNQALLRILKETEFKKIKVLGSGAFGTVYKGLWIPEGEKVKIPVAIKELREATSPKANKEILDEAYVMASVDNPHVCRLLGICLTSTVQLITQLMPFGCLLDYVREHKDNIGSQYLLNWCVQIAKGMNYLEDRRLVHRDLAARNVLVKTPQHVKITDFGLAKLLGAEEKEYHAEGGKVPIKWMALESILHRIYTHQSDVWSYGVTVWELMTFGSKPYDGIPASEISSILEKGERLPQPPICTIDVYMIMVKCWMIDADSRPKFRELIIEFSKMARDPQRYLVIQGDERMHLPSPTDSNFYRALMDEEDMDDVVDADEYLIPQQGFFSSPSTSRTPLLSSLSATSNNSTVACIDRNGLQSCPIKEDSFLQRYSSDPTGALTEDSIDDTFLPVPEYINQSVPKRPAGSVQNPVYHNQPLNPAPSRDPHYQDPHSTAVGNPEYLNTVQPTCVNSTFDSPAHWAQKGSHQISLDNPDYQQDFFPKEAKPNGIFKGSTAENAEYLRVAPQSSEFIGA

[8] = biological target: Follistatin-related protein 3 (Homo sapiens) (UniProt O95633); experiment: FSTL3 binders on small-molecule microarrays, primary screen, biochemical, small-molecule microarray, 635 nm fluorescence (AID 1105); settings: FSTL3 binding, higher = more signal;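 note: score merges emission near 667 nm and signal to noise per printed spot across three slides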
Chain of Follistatin-related protein 3 (Homo sapiens) (O95633 whole entry, looked up): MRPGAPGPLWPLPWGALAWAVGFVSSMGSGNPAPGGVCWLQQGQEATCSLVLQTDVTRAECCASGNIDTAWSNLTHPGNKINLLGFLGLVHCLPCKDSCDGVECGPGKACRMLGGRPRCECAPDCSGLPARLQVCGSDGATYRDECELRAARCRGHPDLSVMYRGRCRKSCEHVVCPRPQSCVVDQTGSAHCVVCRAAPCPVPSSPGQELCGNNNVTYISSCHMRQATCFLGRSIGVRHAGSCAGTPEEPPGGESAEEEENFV

[9] = biological target: Dickkopf-related protein 1 (Homo sapiens) (UniProt O94907); experiment: DKK1 binders on small-molecule microarrays, primary screen, biochemical, small-molecule microarray, 635 nm fluorescence scan (AID 1106); settings: DKK1 binding, higher = more signal;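 note: score merges emission near 667 nm with signal to noise over three replicate slides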
Chain of Dickkopf-related protein 1 (Homo sapiens) (O94907 whole entry, looked up): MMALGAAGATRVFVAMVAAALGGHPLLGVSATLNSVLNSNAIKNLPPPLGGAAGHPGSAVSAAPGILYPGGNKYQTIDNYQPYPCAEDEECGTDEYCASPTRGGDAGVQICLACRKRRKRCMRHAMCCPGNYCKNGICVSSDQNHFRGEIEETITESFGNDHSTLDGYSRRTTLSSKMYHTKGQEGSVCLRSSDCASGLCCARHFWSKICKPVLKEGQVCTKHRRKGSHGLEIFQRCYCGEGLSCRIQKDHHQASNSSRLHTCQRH

[10] = system: Inhibin beta A chain (activin A); experiment: INHBA (activin A) binders on microarrays, primary screen, biochemical, small-molecule microarray, 635 nm fluorescence scan (AID 1107); settings: small-molecule microarray binding, higher = more signal;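 note: mouse activin A protein probed at 4.33 µg/mL on printed slides; score merges bound-protein fluorescence near 667 nm with spot signal-to-noise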

Compound	composite z-score [1]	composite z-score [2]	composite z-score [3]	z-score [4]	composite z-score [5]	composite z-score [6]	composite z-score [7]	composite z-score [8]	composite z-score [9]	composite z-score [10]
C=CCc1cccc([C@@H]2[C@@H](C)CC[C@H]3C(=O)N4[C@H](c5cccc(CC=C)c5)[C@@H](C)CC[C@H]4C(=O)N23)c1	0.725	-0.0603	0.175	-1.34 (inactive)	0.756	0.365	0.654	0.831	0.666	1.67
CCN1C(C)=C(C(=O)OC)[C@@H](c2ccccc2)N2C(=O)[C@@]3(C(=O)OC)O[C@@]12[C@@H]1C(=O)N(C)C(=O)[C@@H]13	0.736	-0.0561	-0.45	-0.997 (inactive)	1.25	0.622	0.471	1.41	1.1	0.613
CN1C(=O)C2C=CC(C(O)C3CC=CCC3)N(Nc3ccccc3)C2C1=O (stereo not given)	1.09	0.642	0.533	1.2 (inactive)	0.989	0.879	1.07	1.45	1.06	1.3
CCCC=C(CCC)[C@@H](NC(=O)c1ccccc1)c1ccccc1	-0.597	0.712	1.07	-0.0542 (inactive)	-0.0829	-1.87	-0.292	-0.501	-0.0056	1.16
C[C@@H]1C=CCC(=O)OC[C@H]2O[C@@H](C=C[C@@H]2O)[C@H](C)C=CCC(=O)OC[C@H]2O[C@H]1C=C[C@@H]2O	0.489	-0.384	-1.67	-2.62 (inactive)	1.22	1.18	1.41	1.47	2.11	1.16
CCCCCCc1nc(C2CC2)c(C)c2c1[Si](C(C)C)(C(C)C)OC2	-0.192	-0.124	0.109	-3.06 (inactive)	-0.391	-0.562	0.138	-0.127	0.438	1.54
CC(C)C[C@@H]1NC(=O)[C@H]2C[C@@H](C(=O)NCCCCCC[N+](C)(C)C)[C@@H](c3ccc(O)cc3)N2C1=O	1.46	-0.196	0.0009	-0.177 (inactive)	-0.563	-0.595	-0.403	1.28	0.505	0.446
O=C(NCc1ccccc1)[C@@]1(Cc2ccccc2)COC(c2ccc(OCCCO)cc2)=N1	0.838	0.599	1.06	-0.13 (inactive)	0.117	0.0562	-0.705	-0.641	-0.715	0.578
CO[C@H]1COC(=O)CC=C[C@H](C)[C@@H](OC)COC(=O)[C@H](Cc2ccccc2)NC(=O)CC=C[C@@H]1C	1.49	-1.1	-1.86	-1.34 (inactive)	-0.0885	0.344	0.514	1.22	1.96	1.72
CO[C@H]1COC(=O)[C@H](C)COC(=O)[C@H](Cc2ccccc2)NC(=O)CC=C[C@H]1C	1.01	-0.345	-1.3	-0.857 (inactive)	0.245	-0.232	0.843	1.31	1.68	1.26
O=C1C[C@@](C(=O)NCCN2CCOCC2)(c2ccc([N+](=O)[O-])cc2)[C@@H](c2ccc(CO)cc2)N1C1CCCCC1	1.2	0.653	1.02	0.281 (inactive)	0.798	1.02	0.789	0.662	-0.0544	0.64
[N-]=[N+]=Nc1ccccc1C[C@@]1(C(=O)N2CCOCC2)N=C(c2ccc(OCCCO)cc2)O[C@@H]1c1ccccc1N=[N+]=[N-]	0.668	1.35	1.13	0.144 (inactive)	0.997	1.29	0.215	1.28	0.444	0.937
CC(=O)NCCCC[C@@H]1NC(=O)[C@H]2C[C@@H](C(=O)NCCCCCCN(C)C)[C@@H](c3ccc(O)cc3)N2C1=O	1.04	-0.124	0.0091	-0.808 (inactive)	0.815	1.35	0.851	1.55	1.14	0.775
C=C(COC)/C(=C/C[C@@H](OC(C)=O)c1cccc(OCCO)c1)c1cc(C(=O)OC)ccc1OC	0.695	0.258	0.258	-0.964 (inactive)	0.0556	0.0957	0.214	0.121	-0.0663	0.971
CO[C@H]1COC(=O)CC=C[C@H](C)COC(=O)[C@@H](OCc2ccccc2)C=C[C@@H]1C	0.558	-1.12	-1.62	-1.71 (inactive)	0.429	1.28	0.711	1.2	2.07	0.924
COCCOC(=O)N1C(=O)[C@@]2(c3cc(C#CCC(C(=O)OC)C(=O)OC)ccc31)[C@H](C(=O)N1CCN(c3ncccn3)CC1)[C@H]1C(=O)O[C@H](c3ccccc3)[C@H](c3ccccc3)N1[C@@H]2c1ccc(O)cc1	1.25	0.2	0.733	-1.15 (inactive)	0.589	0.845	0.279	0.698	0.0392	0.283
C#CCCCON=C1C[C@@H](O)[C@@H](O)[C@@H]2[C@@H]3C(=O)N(Cc4ccc5c(c4)OCO5)C(=O)[C@@H]3CC[C@@H]12	0.211	-0.136	0.0822	-0.117 (inactive)	0.42	0.257	0.336	0.862	0.278	0.308
CCCNC(=O)[C@@]1(Sc2ccc(C)cc2)CC(=O)N(Cc2ccccc2Cl)[C@@H]1c1ccc(CO)cc1	0.237	0.866	0.956	-2.31 (inactive)	0.719	1.28	0.566	1.06	1.22	1.42
CC(C)CNC(=O)[C@@]1(C)c2ccccc2C(=O)N(Cc2ccc(OC(F)(F)F)cc2)[C@H]1c1ccc(CO)cc1	-0.857	0.629	1.14	0.581 (inactive)	-0.494	-0.694	-1.15	-0.877	-0.973	0.159
CCOC(=O)C1=CCC(c2cccc3ccccc23)N(S(=O)(=O)c2ccc(C)cc2)C1 (stereo not given)	0.471	0.981	0.596	0.664 (inactive)	0.279	0.912	0.385	0.681	-0.141	1.41
COC(=O)Cn1c(C(=O)N2CCCC2)cc2c1C[C@H]1CN(C(=O)c3ccccc3)[C@@](Cc3ccccc3)(C(=O)OC)[C@@H]21	0.473	0.789	1.09	0.309 (inactive)	0.0175	-0.838	-0.282	0.105	-0.837	0.632
CCOC(=O)C[C@H]1[C@H](OC(=O)Cc2ccc3c(c2)OCO3)[C@@H](NC(=O)c2ccc3ccccc3c2)c2cc(OCCCO)ccc2N1C(=O)Cc1ccc(OC)cc1	0.354	0.19	0.0248	-1.83 (inactive)	0.491	0.397	0.373	0.439	0.435	0.147
CC(C)N1CC=CC23O[C@@H]4/C=C\CCCOC(=O)C4[C@H]2C(=O)N(CCCCCO)[C@@H]3C1=O (stereo not given in full)	0.21	-0.195	0.632	0.0946 (inactive)	-0.655	-1.42	-1.97	-1.04	-1.09	0.213
CCCC/C=C/[C@H]([C@@H](O)Cc1ccccc1)N(CC#Cc1ccccc1)Cc1ccccc1Br	-0.488	0.113	1.26	-0.669 (inactive)	-1.47	-0.749	-1.77	-1.55	-2.53	0.109
COCCOC(=O)N1C(=O)[C@@]2(c3cc(C#CC4=CCCCC4)ccc31)[C@H](C(=O)NC[C@H](O)c1ccccc1)[C@H]1C(=O)O[C@H](c3ccccc3)[C@H](c3ccccc3)N1[C@@H]2c1ccc(OCCO)cc1	0.915	-0.18	0.226	-0.718 (inactive)	1.29	1.28	0.483	1.37	0.817	0.49
CCC(=O)[C@]12O[C@@]3([C@@H]4C(=O)OCC[C@@H]41)N(CC)C(C)=C(C(=O)OC)[C@@H](c1ccccc1)N3C2=O	-0.155	-0.41	-0.87	-1.9 (inactive)	0.162	0.0495	0.0064	0.599	0.817	1.7
C=CC[C@@]1(C(=O)N2CCOCC2)N=C(c2ccc(OCCCO)cc2)O[C@@H]1c1ccccc1	-0.406	0.853	0.845	-0.462 (inactive)	0.293	0.175	-0.622	-0.72	-0.191	0.437
